Inconclusive results are not listed. Unmarked numbers belong to inactive results. The source made the active and inactive calls. Calls come from the whole dose curve; as a rule, active = well fitted cell-killing curve with a large enough effect; inconclusive = small, poorly fitted or top-dose-only effect, or effect the other way; inactive = no such curve, though single readings can be large or run the other way.
Assay: Quantitative High-Throughput drug screen in 47 multiple myeloma cell lines against the NCATS MIPE library collection: ARD_JJKsccE7 cell viability assay (AID 1918929)
Details: ARD myeloma cell line viability, CellTiter-Glo, 48 h; series mostly up to 45.8 µM; viability: at the top concentration
Method in brief: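 CellTiter-Glo luminescence (ATP) after 48 h compound exposure, 37C/5% CO2; 500 cells/well; MIPE 4.0 approved/investigational drugs pinned in; DMSO = 100%, media only = 0% viability.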
Potency is the fitted concentration of half-maximal effect.

Structure (SMILES) | viability [%] | Potency
O=c1[nH]c(-c2ccc(C(F)(F)F)cc2)nc2c1CSCC2 | 126 | 
Cn1cnc([N+](=O)[O-])c1Sc1ncnc2nc[nH]c12 |  | 1.18 µM (active)
O=C(O)COCCN1CCN(C(c2ccccc2)c2ccc(Cl)cc2)CC1 (stereo unspecified) | 155 | 
N=c1nc(N2CCCCC2)cc(N)n1O | 134 | 
CCCS(=O)(=O)Nc1ccc(F)c(C(=O)c2c[nH]c3ncc(Cl)cc23)c1F |  | 18.7 µM (active)
Cc1cc(-c2ccc(CC(=O)Nc3ccc(-c4cccnc4)cc3)cc2)ccn1 |  | 16.6 µM (active)
CCC(=O)N[C@H]1CC[C@H](C(=O)N(C)c2ccc(-c3nc4ccccc4o3)cc2)C1 |  | 11.8 µM (active)
CCCc1nn(C)c2c(=O)[nH]c(-c3cc(S(=O)(=O)N4CCN(C)CC4)ccc3OCC)nc12 | 103 | 
NC(=O)c1ccc(-c2nc(-c3ccc4c(c3)OCO4)c(-c3ccccn3)[nH]2)cc1 | 126 | 
CCN(CC)CCCC(C)Nc1nc(C)cc(Nc2ccc3nc(C)cc(N)c3c2)n1 (stereo unspecified) |  | 14.8 µM (active)
COc1ccc(-c2oc3cc(OC)ccc3c2C(=O)c2ccc(C#N)cc2)cc1 |  | 10.5 µM (active)
CCc1cc(Nc2nccc(-c3c(-c4ccc(OC)c(C(=O)Nc5c(F)cccc5F)c4)nc4ccccn34)n2)c(OC)cc1N1CCC(N2CCN(S(C)(=O)=O)CC2)CC1 |  | 4.69 µM (active)
Nc1cccc(S(=O)(=O)N2CCCN(S(=O)(=O)c3ccc4c(c3)OCCO4)CC2)c1 | 113 | 
c1ccc(-c2nn3c(c2-c2ccnc4cc(OCCN5CCOCC5)ccc24)CCC3)nc1 | 119 | 
Oc1ccc(C2CNCCc3c2cc(O)c(O)c3Cl)cc1 (stereo unspecified) | 83.9 | 
C[C@@H]1CN(Cc2ccc(F)cc2)[C@@H](C)CN1C(=O)c1cc2c(C(=O)C(=O)N(C)C)cn(C)c2cc1Cl |  | 9.35 µM (active)
CN(C)c1ccc(Nc2nc(N)n(C(=O)c3c(F)cccc3F)n2)cc1 |  | 20.9 µM (active)
CS(=O)(=O)Oc1ccc2c(NC(N)=O)c(C(=O)c3ccc(Cl)cc3Cl)oc2c1 |  | 8.33 µM (active)
COCC(=O)NCC=Cc1ccc2ncnc(Nc3ccc(Oc4ccc(C)nc4)c(C)c3)c2c1 |  | 11.8 µM (active)
CC(C=CC1=C(C)CCCC1(C)C)=CC=CC(C)=CC(=O)O |  | 23.5 µM (active)
Fc1ccc(Cl)cc1-c1nc(Nc2ccncc2)c2nccnc2n1 | 94.4 | 
CN(C)c1ccc(C2Nc3ccc4ccccc4c3C3=C2C(=O)CC(C)(C)C3)cc1Br (stereo unspecified) | 140 | 
O=C(Nc1ccc(F)c(C(F)(F)F)c1)Nc1nnc(-c2ccncc2)s1 | 129 | 
CN1CCN(CCCN2c3ccccc3Sc3ccc(C(F)(F)F)cc32)CC1 | 118 | 
OCCC#Cc1nc(-c2ccc(F)cc2)c(-c2ccncc2)n1CCCc1ccccc1 |  | 16.6 µM (active)
COc1c(Cl)cc2c([nH]c3cnccc32)c1NC(=O)c1cccnc1C |  | 3.32 µM (active)
C#Cc1cccc(Nc2ncnc3cc(OCCOC)c(OCCOC)cc23)c1 |  | 5.9 µM (active)
CC(C)(Sc1ccc(CCN(CCCCC2CCCCC2)C(=O)NC2CCCCC2)cc1)C(=O)O | 111 | 
Cc1oncc1C(=O)Nc1ccc(C(F)(F)F)cc1 | 105 | 
CCc1ccc(CCOc2ccc(CC3SC(=O)NC3=O)cc2)nc1 (stereo unspecified) | 126 | 

Assay: Quantitative High-Throughput drug screen in 47 multiple myeloma cell lines against the NCATS MIPE library collection: Karpas620_DSMZ cell viability assay (AID 1918959); note: nearly all actives have a fitted effect of over 30% in size
Details: Karpas620 myeloma viability, CellTiter-Glo ATP luminescence, 48 h; series mostly up to 45.8 µM; viability (% of DMSO): at the top concentration
Method in brief: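 Viability readout: CellTiter-Glo luminescence following 5 min room-temperature incubation with reagent. Prior exposure: 48 h, 37C, humidified 5% CO2, 500 cells per well.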

Structure (SMILES) | viability (% of DMSO) [%] | Potency
O=c1[nH]c(-c2ccc(C(F)(F)F)cc2)nc2c1CSCC2 | 108 | 
O=C(O)COCCN1CCN(C(c2ccccc2)c2ccc(Cl)cc2)CC1 (stereo unspecified) | 122 | 
N=c1nc(N2CCCCC2)cc(N)n1O | 118 | 
O=C(NOC[C@H](O)CO)c1ccc(F)c(F)c1Nc1ccc(I)cc1F |  | 0.0469 µM (active)
CCCS(=O)(=O)Nc1ccc(F)c(C(=O)c2c[nH]c3ncc(Cl)cc23)c1F |  | 20.9 µM (active)
NC(=O)c1ccc(-c2nc(-c3ccc4c(c3)OCO4)c(-c3ccccn3)[nH]2)cc1 | 91.2 | 
CCN(CC)CCCC(C)Nc1nc(C)cc(Nc2ccc3nc(C)cc(N)c3c2)n1 (stereo unspecified) |  | 7.43 µM (active)
COc1ccc(-c2oc3cc(OC)ccc3c2C(=O)c2ccc(C#N)cc2)cc1 |  | 1.66 µM (active)
Nc1cccc(S(=O)(=O)N2CCCN(S(=O)(=O)c3ccc4c(c3)OCCO4)CC2)c1 | 102 | 
c1ccc(-c2nn3c(c2-c2ccnc4cc(OCCN5CCOCC5)ccc24)CCC3)nc1 | 102 | 
Oc1ccc(C2CNCCc3c2cc(O)c(O)c3Cl)cc1 (stereo unspecified) | 80.4 | 
CCc1cncnc1N1CCN(Cc2nc3ccc(C(F)(F)F)cc3[nH]2)CC1 |  | 7.43 µM (active)
CS(=O)(=O)Oc1ccc2c(NC(N)=O)c(C(=O)c3ccc(Cl)cc3Cl)oc2c1 |  | 10.5 µM (active)
Fc1ccc(Cl)cc1-c1nc(Nc2ccncc2)c2nccnc2n1 | 83.2 | 
O=C1CCc2cc(OCCCCc3nnnn3C3CCCCC3)ccc2N1 | 108 | 
O=NN(CCCl)C(=O)NCCCl | 102 | 
OCCC#Cc1nc(-c2ccc(F)cc2)c(-c2ccncc2)n1CCCc1ccccc1 |  | 20.9 µM (active)
COc1c(Cl)cc2c([nH]c3cnccc32)c1NC(=O)c1cccnc1C |  | 18.7 µM (active)
C#Cc1cccc(Nc2ncnc3cc(OCCOC)c(OCCOC)cc23)c1 |  | 4.69 µM (active)
CC(C)(Sc1ccc(CCN(CCCCC2CCCCC2)C(=O)NC2CCCCC2)cc1)C(=O)O | 125 | 
Cc1oncc1C(=O)Nc1ccc(C(F)(F)F)cc1 | 94.7 | 
